According to the supplement of paper PMC10720658:
± gives the standard deviation of the averaged measurements.

Each compound was assayed on AEK1 (Tb927.3.2440) (assay: percent reduction in TR-FRET probe signal relative to DMSO control; higher = stronger displacement of ATP-site probe (binding)). Conditions: 1 µM; incubation time 1 h.

Row | Compound | percent reduction in TR-FRET probe signal
1 | Cc1ccc(S(=O)(=O)/C=C/C#N)cc1 | -7.27 ± 4.2%
2 | COc1cc2c(Nc3ccc(NC(=O)c4ccccc4)cc3)ncnc2cc1OCCCN1CCOCC1 | 4.13 ± 16%
3 | O=C(NOCC(O)CO)c1cc(Br)c(F)c(F)c1Nc1ccc(I)cc1F (configuration not stated) | -4.38 ± 12%
4 | CN1CC[C@@H](c2c(O)cc(O)c3c(=O)cc(-c4ccccc4Cl)oc23)[C@@H]1CO.Cl | 4 ± 2.6%
5 | COc1ccc(S(=O)(=O)N(CCO)c2ccccc2CN(C)C/C=C/c2ccc(Cl)cc2)cc1.O=P(O)(O)O [KN-93 Phosphate] | -9.18 ± 9.6%
6 | CC[C@@](C)(Nc1ccnc(-c2c[nH]c3ncccc23)n1)C(=O)NCC(F)(F)F [Decernotinib (VX-509)] | -1.74 ± 4.4%
7 | CCc1cc(Nc2nccc(-c3c(-c4ccc(OC)c(C(=O)Nc5c(F)cccc5F)c4)nc4ccccn34)n2)c(OC)cc1N1CCC(N2CCN(S(C)(=O)=O)CC2)CC1 | -12.2 ± 12%
8 | C#Cc1cccc(Nc2ncnc3cc(OC)c(OCCCCCCC(=O)NO)cc23)c1 | -2.76 ± 13%
9 | C[C@@]1(C(=O)Nc2ccc(F)nc2)CCCN1c1nc(Nc2cc(C3CC3)[nH]n2)c2cccn2n1 | 23.1 ± 8.1%
10 | O=C(O)c1ccc(Nc2ncc3c(n2)-c2ccc(Cl)cc2C(c2c(F)cccc2F)=NC3)cc1 | -4.14 ± 5.4%
11 | CCc1cnn2c(NCc3ccc[n+]([O-])c3)cc(N3CCCC[C@H]3CCO)nc12 | -4.69 ± 4.1%
12 | COc1cc2nccc(Oc3ccc(NC(=O)Nc4ccc(F)cc4F)c(F)c3)c2cc1OC | 10.2 ± 11%
